# Measured values from ChEMBL document CHEMBL3988442, “University of Dundee, Small-Polar-MMV Screening Library” (2021).
# The campaign covered roughly 48,000 compounds. About 13,000 (27%) showed an effect of 50% or more. This is one part of the list.
# Tested on: Wolbachia pipientis
# Test: Anti-Wolbachia Cell-Based Screen
# Format: functional
# Design: scale not given: in the data most compounds retested in dose-response had high values
# Details: 5 µM
row,Structure (SMILES),Percent Effect [%]
1,CCOc1cc2c(cc1CCC(=O)O)CCC2,-9.267
2,CCn1nnc2c1C(COCCN(C)C)CN(S(C)(=O)=O)C2.O=C(O)C(F)(F)F (stereo unspecified),-1.029
3,Cc1nc(CCN)cc(N(C)Cc2nc3ccc(F)cc3[nH]2)n1,-5.934
4,Cn1cc(CCNC(=O)N2CCCC(c3nncn3C)C2)cn1 (stereo unspecified),107
5,CC(C)C[C@H](N)C(=O)N1CCSc2ccccc2C1.Cl,104.5
6,CCS(=O)(=O)N1C[C@H]2CCC[C@@]2(COc2ccccn2)C1.O=C(O)C(F)(F)F,18.76
7,CCCOC(C)Cn1ccc2[nH]c(=O)c(C#N)cc2c1=O (stereo unspecified),-62.19
8,CCC(=O)N1CCCCC1c1nc(O)c2c(n1)CN(C(C)=O)CC2 (stereo unspecified),111
9,CCN(C(=O)NCCc1ccc(C)cc1C)C(C)CS(C)(=O)=O (stereo unspecified),-11.16
10,Cc1ccc(-c2nnc(CN3CCCCC3Cn3cncn3)o2)cc1 (stereo unspecified),107.2
11,COc1ccccc1C(C)CNC(=O)c1c(C)nn(C)c1OC (stereo unspecified),-4.025
12,COC(=O)CCC(=O)N1CCC2(CN(Cc3ccc(Cl)cc3)C2)C1,100.4
13,NCC1Cc2cccc(-c3ccc(O)c(F)c3)c2O1 (stereo unspecified),16.35
14,CCc1noc(C(C)N2CCN(Cc3nc(C)c(C)o3)CC2)n1 (stereo unspecified),17.35
15,Cc1ccccc1NC(=O)c1cncc(C2CCNCC2)n1.Cl,126.6
16,Cc1ccc(C(C)NC(=O)CNCCn2cccn2)cc1C (stereo unspecified),67.97
17,COc1ncccc1CNCc1c(C(C)C)nn(C)c1N(C)C,7.273
18,c1ncc2c(n1)CN(CC1CCCCO1)CC2 (stereo unspecified),-13.48
19,COc1ccc(CCC2CCCN(CC(=O)O)C2)cc1 (stereo unspecified),116.8
20,CC1=C(CCN2CCCC(O)C2)C(C)(C)CCC1 (stereo unspecified),-3.829
21,O=C1CC[C@H]2CN(Cc3cccnc3)CC[C@H]2N1CCc1c[nH]cn1,-39.87
22,O=C(Cc1ccccn1)N1CCN(C(=O)c2cccc3[nH]ncc23)CC1,0.8571
23,CN1CCN(C)C2(CCN(Cc3ccc(C4CCCO4)s3)CC2)C1 (stereo unspecified),-8.087
24,O=C(CCc1cccs1)N1CCCC1c1noc(C2CC2)n1 (stereo unspecified),100.7
25,COCCNC(=O)c1cc(COc2cncc(Cl)c2)on1,6.247
26,CO[C@@H]1CCN(C(=O)Cc2cccc(F)c2)[C@H]1Cc1cccnc1.O=C(O)C(F)(F)F,114.6

row,Structure (SMILES),Percent Effect [%]
1,COC[C@@H]1CC[C@H]2[C@H](CCN2S(=O)(=O)Cc2ccccc2)O1,24.17
2,COCC(=O)N1CCN(Cc2coc(-c3cccc(F)c3)n2)CC1,-10.41
3,O=C(O)c1coc(COc2cccc3cnccc23)n1,-2.104
4,COCCN(CCN(C)C)C(=O)NC1CC1,-6.538
5,Cc1cn(CC(=O)N(C)Cc2cccc3ncccc23)c(=O)[nH]c1=O,-19.07
6,CN(C)CCN(Cc1ccc(C(F)(F)F)cc1)C(=O)c1cc[nH]n1,-18.8
7,CCCC(O)CN1CCC(=O)N(CC)Cc2cc3c(cc21)OCO3 (stereo unspecified),85.4
8,Cc1ccc(CN2CCOCC2)cc1NCc1ccsc1,-9.351
9,CN(Cc1ccc(N(C)C)cc1)C(=O)CS(=O)(=O)c1ccc(Cl)cc1,-13.85
10,O=C1CC2(CCN(C(=O)c3ccccc3)C2)Nc2ccccc2N1 (stereo unspecified),106.1
11,Cc1cccc(-c2noc(C)c2C(=O)NC2CCCOC2)c1.O=C(O)CC(O)(CC(=O)O)C(=O)O (stereo unspecified),154
12,CC1(C)CCC(C(=O)O)c2ccccc21 (stereo unspecified),1.78
13,COCC(NC(=O)c1cc(NC(C)=O)ccc1Cl)c1ccccn1 (stereo unspecified),-0.4749
14,Cn1nc(C2CCCN(C(=O)Cc3ccsc3)C2)c2nccnc21 (stereo unspecified),-16.9
15,CCc1c(C(=O)O)nnn1-c1ccc(C)cc1C,82.86
16,Cc1ncc2c(n1)CN(Cc1ncc(C(C)(C)C)o1)CC2,13.07
17,O=C(NC1CC1)c1cc2c(nc1O)CC(c1cccs1)CC2=O (stereo unspecified),2.644
18,CCc1cnc(CNC(=O)N2CCCC(C(=O)NC)C2)s1 (stereo unspecified),-0.4435
19,Cc1nc(NC(=O)c2nn(-c3ccc(F)cc3C)cc2O)n[nH]1,158.1
20,CN(C)c1ccc(CCNC(=O)C2CCC(=O)N(C3CCCC3)C2)cc1 (stereo unspecified),-1.429
21,COc1ncc(C2CC(=O)NCc3nc4ccccn4c32)cn1 (stereo unspecified),2.979
22,COC(=O)c1sc2nc3c(c(C(F)(F)F)c2c1N)CN(C(C)=O)CC3,5.653
23,CCN1CCCc2cc(CN3CCc4nc(C)[nH]c(=O)c4C3)ccc21,122.7
24,CC(=O)Nc1nc(CN2CCOC(Cn3cc(C)cn3)C2)cs1 (stereo unspecified),2.495
25,CN(C)CCCN(C)C1CCN(c2cccc(-c3cscn3)c2)CC1,6.682
26,CCC(O)CN1CCN(C(=O)c2cccn2Cc2ccccc2)CC1 (stereo unspecified),-11.52

row,Structure (SMILES),Percent Effect [%]
1,Cc1cnn(CC2CCCN2c2nn3cc(C)nc3s2)c1 (stereo unspecified),9.552
2,Cc1nc2c(c(N[C@@H](CO)C(N)=O)n1)Cc1ccccc1OC2,104.3
3,NC(=O)CN1CCC(C(=O)NCCn2cc(Cl)cn2)CC1,2.042
4,CN(CCc1ccccc1)Cc1cc(C(=O)N2CCCC2(C)C)no1,-2.856
5,COc1ccccc1CC(=O)N1CCCC(c2nccn2CC(N)=O)C1 (stereo unspecified),0.4607
6,CN(C)c1cc2c(nn1)CCN(C(=O)c1cc3c(s1)CCC3)C2,9.509
7,Oc1cc(CNCCCN2CCCC2)nc2ccc(F)cc12,15.84
8,O=C(c1ccccc1)N1CC(C(=O)N2CCOCC2)C2(CCOCC2)C1 (stereo unspecified),-41.49
9,Cc1ncsc1CCC(=O)NC1CCN(c2ncccc2C#N)CC1,5.658
10,O=C(Nc1ccccn1)C1CCN(Cc2cc3c(cc2O)OCO3)CC1,98.75
11,Cc1ccc(C2CCCN(C(=O)c3cnn(C)c3)C2)nc1 (stereo unspecified),105.1
12,CC(=O)N1CC2(CCCN2Cc2ccc(Cl)cc2)Cc2ccccc21 (stereo unspecified),134.6
13,Cc1cnn(C2CCCN(C(=O)CCNS(C)(=O)=O)C2)c1 (stereo unspecified),109.1
14,CCCN(Cc1cnc2ccccc2n1)Cc1ccccc1OC,-2.298
15,Cl.NCCCNS(=O)(=O)Cc1ccc(Br)cc1,-40.39
16,CCC(CNC1CCN(C(C)=O)CC1)Oc1ccccc1Cl (stereo unspecified),3.786
17,Cc1noc(C)c1C(=O)NCc1ccc(N2CCOC(C)C2)nc1 (stereo unspecified),6.815
18,COc1cnc(N2C[C@H](CO)C[C@H](CN3CCOCC3)C2)nc1,-6.58
19,CN(Cc1ccsc1)C(=O)CN1CCc2c(ncn2C)C1,-3.155
20,Cc1[nH]c(=O)[nH]c(=O)c1CN1CCCC(CCc2ccccc2)C1 (stereo unspecified),-19.89
21,CC(=O)N1Cc2ccccc2CC1C(=O)Nc1ccc(C)cn1 (stereo unspecified),-8.335
22,CC1(C)CN(C(=O)CC2CCS(=O)(=O)CC2)C[C@]1(C)O,8.618
23,O=C(NCCNc1ncccn1)N1CC=C(c2ccccc2)CC1,13.59
24,Cc1cc(-c2nn(C)c(Cl)c2CN2CCOCC(O)C2)no1 (stereo unspecified),7.686
